{
  "source": "PubChem BioAssay AID493033",
  "about": "(ICCB-Longwood Screening Facility, Harvard Medical School, 2011)",
  "note": "Among all 100,000 compounds or so, about 930 (0.93%) were called active. No stated cut-off is given here; in the data, active means inhibition mostly above about 56% (no sharp cut-off); inactive means mostly below about 77%. Many of the other results were omitted from the sample, so actives are more common in it than they were.",
  "data": [
    {"biological_target": "Salicylate synthase (Mycobacterium tuberculosis (strain CDC 1551 / Oshkosh)) (UniProt P9WFX0)", "sequence (P9WFX0 whole entry, looked up)": "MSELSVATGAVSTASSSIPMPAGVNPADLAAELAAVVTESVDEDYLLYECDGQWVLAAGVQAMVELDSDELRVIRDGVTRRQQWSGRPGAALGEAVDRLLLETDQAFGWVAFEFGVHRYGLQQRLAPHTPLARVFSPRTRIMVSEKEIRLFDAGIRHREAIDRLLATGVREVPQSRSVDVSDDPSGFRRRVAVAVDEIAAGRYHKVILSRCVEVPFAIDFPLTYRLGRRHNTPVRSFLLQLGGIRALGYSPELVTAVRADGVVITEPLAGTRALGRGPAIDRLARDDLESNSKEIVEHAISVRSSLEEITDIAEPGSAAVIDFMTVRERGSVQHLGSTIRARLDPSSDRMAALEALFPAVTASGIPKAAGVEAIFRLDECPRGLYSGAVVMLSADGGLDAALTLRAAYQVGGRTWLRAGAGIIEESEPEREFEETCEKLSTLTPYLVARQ", "experiment": "inhibitors of M. tuberculosis MbtI – biochemical, fluorescence intensity, primary screen (AID 493033)", "conditions": "purified MbtI enzyme, fluorescence intensity read-out, stronger effect = higher value, concentration not given here", "values": [
      {"compound": "CSc1cc(-c2ccc(F)cc2)nn1S(=O)(=O)c1cccc(C(F)(F)F)c1", "inhibition": "-4.6% (inactive)"},
      {"compound": "O=C1c2ccccc2C(=O)N1CNc1ccccc1C1CC1", "inhibition": "-16.8% (inactive)"},
      {"compound": "C=C(C)CNC(=S)N1CCNCC1", "inhibition": "-14.4% (inactive)"},
      {"compound": "COc1ccc(-c2nnc(SCC(=O)NC3CCCc4ccccc43)o2)cc1OC", "note": "(centres undefined)", "inhibition": "-3.65% (inactive)"},
      {"compound": "CCOC(=O)CSc1cc(C)nc(SCC(=O)OCC)n1", "inhibition": "7.15% (inactive)"},
      {"compound": "CCc1nc(NCCO)c(C#N)c2c1CCCC2", "inhibition": "-125% (inactive)"},
      {"compound": "Cc1ccccc1NC(=O)COC(=O)c1ccccc1", "inhibition": "16.1% (inactive)"},
      {"compound": "CCOc1cccc2sc(NC(C)=O)nc12", "inhibition": "17.4% (inactive)"},
      {"compound": "Cc1[nH]c(=O)[nH]c(=O)c1NC(=O)CSc1nc2c(C)cccc2cc1C#N", "inhibition": "-1.15% (inactive)"},
      {"compound": "Cc1onc(-c2ccccc2)c1C(=O)NNc1ccc(C(C)(C)C)cc1", "inhibition": "3.55% (inactive)"},
      {"compound": "CC(C)(C)CNC(=S)NN", "inhibition": "-14.9% (inactive)"},
      {"compound": "Oc1c(C(c2cccnc2)N2CCOCC2)ccc2cccnc12", "note": "(centres undefined)", "inhibition": "91.7% (active)"},
      {"compound": "CC(C)Sc1n[nH]c(=S)n1N", "inhibition": "98.2% (active)"},
      {"compound": "CCn1c(O)c(/C=N/N=C2/C(=O)N(C)c3ccccc32)c(=O)n(CC)c1=S", "inhibition": "7.05% (inactive)"},
      {"compound": "CCN1CCN(CCCNC(=S)Nc2ccc3nc(N4CCN(CC)CC4)cc(C)c3c2)CC1", "inhibition": "35.8% (inactive)"},
      {"compound": "Cc1nc(SCC(=O)c2ccc(NS(C)(=O)=O)cc2)n(C2CCCCC2)c1C", "inhibition": "-5.8% (inactive)"},
      {"compound": "COC(=O)c1ccc(C(=O)Nc2cc(Cl)ccc2Cl)cc1N", "inhibition": "-179% (inactive)"},
      {"compound": "COc1ccccc1C(=O)Nc1ccccc1N1CCN(C)CC1", "inhibition": "-4.85% (inactive)"},
      {"compound": "CCn1c(C(C)C)n[nH]c1=S", "inhibition": "2.75% (inactive)"},
      {"compound": "Cc1cc(C)n(CCCN)n1", "inhibition": "-3.05% (inactive)"},
      {"compound": "CCSc1nnc(SCC(=O)N2CC(=O)Nc3ccccc32)s1", "inhibition": "12.2% (inactive)"},
      {"compound": "COc1cccc(N2C(=O)C=CC2=O)c1", "inhibition": "98.8% (active)"},
      {"compound": "Cc1noc(C)c1COc1ccc(C(=O)OCCN2C(=O)c3ccccc3C2=O)cc1", "inhibition": "-17.5% (inactive)"},
      {"compound": "CN(C)c1ccc(-c2ncnn2-c2ccccc2)cc1", "inhibition": "-9.6% (inactive)"},
      {"compound": "COc1ccc(C#N)cc1", "inhibition": "-8.8% (inactive)"},
      {"compound": "Nc1nnc(SCc2ccccc2)s1", "inhibition": "38.8% (inactive)"},
      {"compound": "COc1ccc(-c2nc(CS(=O)(=O)c3ccc(F)cc3)no2)cc1OC", "inhibition": "-17% (inactive)"},
      {"compound": "COC(=O)c1cccc(NC(=O)CCCN2C(=O)c3ccccc3C2=O)c1", "inhibition": "-11.5% (inactive)"},
      {"compound": "COc1cccc(C(=O)Nc2ccccc2C#N)c1OC", "inhibition": "-17.5% (inactive)"},
      {"compound": "NCCCN1Cc2ccccc2C1", "inhibition": "1.3% (inactive)"},
      {"compound": "Cc1nn2c(=O)/c(=C/c3ccccc3)sc2nc1=O", "inhibition": "-1.65% (inactive)"},
      {"compound": "CCN(CC)c1ccc2oc(=O)c(C)nc2c1", "inhibition": "94.8% (active)"},
      {"compound": "COc1cc(NS(=O)(=O)c2cc(C)c(Cl)cc2C)c(C(=O)O)cc1OC", "inhibition": "-26.2% (inactive)"},
      {"compound": "Oc1ccc(CNc2ccccc2O)cc1", "inhibition": "92% (active)"},
      {"compound": "CC(=O)NC(c1ccccc1)c1ccc2cccnc2c1O", "note": "(centres undefined)", "inhibition": "-4.35% (inactive)"},
      {"compound": "CC1=C(C(=O)OC2CCCC2)C(c2cc3c(cc2Cl)OCO3)C2=C(CCCC2=O)N1", "note": "(centres undefined)", "inhibition": "116% (inactive)"},
      {"compound": "CC(C(=O)N1CCOCC1)C1SC(=O)NC1=O", "note": "(centres undefined)", "inhibition": "-3.8% (inactive)"},
      {"compound": "S=C(Cc1ccccc1)N1CCCCC1", "inhibition": "29.6% (inactive)"},
      {"compound": "CCOc1ccc2[nH]c(=S)sc2c1", "inhibition": "81.3% (active)"},
      {"compound": "O=C(CCn1c(=O)oc2ccccc21)Sc1ccc(C(F)(F)F)cc1", "inhibition": "70.7% (active)"},
      {"compound": "Cc1ccc(OCc2n[nH]c(=S)n2C2CCCCC2)c2c1CCC2", "inhibition": "70.4% (active)"},
      {"compound": "Cc1ccc(NC(N)=O)cc1", "inhibition": "-7.15% (inactive)"},
      {"compound": "C=CCn1c(SCC(=O)c2ccc(N(C)S(C)(=O)=O)cc2)nnc1C1CCCCC1", "inhibition": "0.8% (inactive)"},
      {"compound": "O=C(CS(=O)(=O)c1ccccc1)Nc1ccccc1O", "inhibition": "-1.55% (inactive)"},
      {"compound": "NC(=O)c1nnc(Cc2ccc(Cl)cc2)o1", "inhibition": "-6.1% (inactive)"},
      {"compound": "c1ccc(OCc2nc(-c3ccccn3)n[nH]2)cc1", "inhibition": "4.2% (inactive)"},
      {"compound": "O=C(CCC(=O)N1CCCCc2ccccc21)NC1CCCC1", "inhibition": "-4.6% (inactive)"},
      {"compound": "CCc1ccc(N/N=C(\\C#N)C(=O)N2CCN(C)CC2)cc1", "inhibition": "6% (inactive)"},
      {"compound": "CCOC(=O)N1CCN(C(=O)COC(=O)c2cccc(S(C)(=O)=O)c2)CC1", "inhibition": "-7.25% (inactive)"},
      {"compound": "O=C(CNCc1ccc2c(c1)OCO2)NCc1ccc2c(c1)OCO2", "inhibition": "7.9% (inactive)"},
      {"compound": "NC(=S)CC(=O)NCc1ccccc1", "inhibition": "65.2% (inactive)"},
      {"compound": "COc1ccc(Cc2n[nH]c(=S)n2NC(=O)Nc2ccc(C)cc2)cc1", "inhibition": "92.9% (active)"},
      {"compound": "O=C(CSc1ccc2ccccc2c1)N1CCN(C(=O)c2ccco2)CC1", "inhibition": "-5.25% (inactive)"},
      {"compound": "O=C(CNCCCN1CCOCC1)Nc1cccc(C(F)(F)F)c1", "inhibition": "14.8% (inactive)"},
      {"compound": "O=C(CSc1ccccc1)Nc1ccc(NC(=O)c2ccco2)cc1", "inhibition": "9.65% (inactive)"},
      {"compound": "CCCCN=Cc1c(O)n(-c2ccc(Cl)cc2)c(=O)[nH]c1=O", "inhibition": "21.5% (inactive)"},
      {"compound": "COc1ccc(-c2nc3sc(-c4ccc(OC)cc4)nc3s2)cc1", "inhibition": "84.3% (active)"},
      {"compound": "COc1ccc(OC)c(NC(=O)CCN2CCC(C)CC2)c1", "inhibition": "-19.2% (inactive)"},
      {"compound": "COc1cccc(N2C(=O)/C(=C/c3ccsc3)C(=O)NC2=S)c1", "inhibition": "29.9% (inactive)"},
      {"compound": "COc1ccc(C2Nn3c(C)nnc3SC2C(=O)N2CCCC2)cc1", "note": "(centres undefined)", "inhibition": "-6.35% (inactive)"},
      {"compound": "Cc1onc(-c2ccccc2)c1C(=O)Sc1ccc(C(F)(F)F)cn1", "inhibition": "94.8% (active)"},
      {"compound": "Cc1cc2ncn(-c3ccc(S(=O)(=O)N4CCCC4)cn3)c2cc1C", "inhibition": "35.2% (inactive)"},
      {"compound": "Cc1noc(C)c1C(=O)c1c(C)[nH]n(-c2ccccc2)c1=O", "inhibition": "3.5% (inactive)"},
      {"compound": "S=C(NCCc1ccc(Cl)cc1)Nc1ccccc1", "inhibition": "-14.1% (inactive)"}
    ]}
  ]
}
